The list is not random: actives were taken first. Their share in the collection is about 3.8%.
FGF22 binding = shifts melting point of recombinant human FGF22; recombinant FGF22 thermal shift, SYPRO orange fluorescence; percent of sucrose octasulfate shift, DMSO zero; 1.5% of 340,000 active; activity (Tm shift, normalised), % at 9.99 µM;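 active = mean Tm shift, scaled 0 neutral to 100 positive control, at about 1.3% or above, every replicate too, limit read from the data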
ADAM17 inh = inhibits human ADAM17; recombinant ADAM17, EDANS/DABCYL FRET peptide cleavage; 0.83% of 370,000 active; inhibition, % at 6.95 µM;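 active = inhibition above the mean of compounds lying between control limits plus 3 SD, set per campaign, cut at about 8.5% in these data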
Target sequence (P78536 215-824 limits assumed): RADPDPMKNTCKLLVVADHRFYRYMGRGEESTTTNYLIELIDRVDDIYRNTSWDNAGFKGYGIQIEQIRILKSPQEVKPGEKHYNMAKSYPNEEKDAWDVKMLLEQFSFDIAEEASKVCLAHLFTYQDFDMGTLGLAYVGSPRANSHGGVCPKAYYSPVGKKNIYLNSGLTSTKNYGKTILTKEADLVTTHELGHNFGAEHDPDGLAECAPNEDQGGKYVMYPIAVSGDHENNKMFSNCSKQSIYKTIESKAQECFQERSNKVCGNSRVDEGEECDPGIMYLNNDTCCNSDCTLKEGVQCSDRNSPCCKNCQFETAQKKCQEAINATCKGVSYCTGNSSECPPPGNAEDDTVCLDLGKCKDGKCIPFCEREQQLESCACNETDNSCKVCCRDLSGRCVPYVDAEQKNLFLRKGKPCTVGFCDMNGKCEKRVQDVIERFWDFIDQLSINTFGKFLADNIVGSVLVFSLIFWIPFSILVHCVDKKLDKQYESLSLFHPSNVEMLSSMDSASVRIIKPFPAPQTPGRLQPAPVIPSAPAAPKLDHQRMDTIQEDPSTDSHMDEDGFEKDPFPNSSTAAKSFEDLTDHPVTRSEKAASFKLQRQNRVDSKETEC
ADAM10 inh = inhibitors of human ADAM10. 0.62% of 370,000 active. recombinant ADAM10, EDANS/DABCYL FRET peptide cleavage, 3 h. O14672. inhibition, % at 7 µM. AID 720582;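 active = inhibition above a per-campaign cutoff equal to the mean of compounds falling between control-based bounds plus 3 SD, cut at about 20% in these data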
Ecoli rRNA inh = selective bacterial rRNA inhibition in E. coli | GFP signal change (wild-type ribosome), % (test concentration not listed) | 1.6% of 350,000 active | E. coli WT GFP vs humanized-ribosome RFP mutants, fluorescence, 24 h; active compounds read low; DMSO median 0, no signal -100 | AID 720706;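 active = significant combined selectivity score with lowered wild-type GFP, culture density cut under 30%, mutant RFP and density less affected; inactive = any of these conditions unmet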
proKLK7 act = activators of human kallikrein-7 zymogen. purified proKLK7, EDANS-DABCYL substrate fluorescence; 100% is mature enzyme control, 0% vehicle. P49862. 0.9% of 370,000 active. AID 652039. activation, % at 7 µM;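 active = activation above the mean of all tested compounds plus 3 SD, computed per campaign excluding outliers beyond control limits, cut at about 13% in these data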
Of the large screens only hits and unclear results are named; the others gave an inactive call.

CCCCn1nnnc1C(C1CC1)N1CCC(n2c(=O)[nH]c3ccccc32)CC1 (stereo not given)	Ecoli rRNA inh -20
N#Cc1c(N2CCNCC2)nc(-c2ccco2)c2c1CCCC2	FGF22 binding 1.9
COC(=O)[C@H]1[C@H](CO)[C@H]2Cn3c(ccc(C4=CCCC4)c3=O)[C@@H]1N2CC1CCCCC1	none (no result: ADAM17 inh, ADAM10 inh, proKLK7 act)
Cc1nc(-c2cccc(CN(C)C(=O)Oc3ccc([N+](=O)[O-])cc3)c2)no1	Ecoli rRNA inh -19
O=C(c1ccc(Cl)cc1)C1CCCN(Cc2cccc3cccnc23)C1 (stereo not given)	Ecoli rRNA inh -23.4
COc1ccccc1N1CCN(Cc2ccc(Br)cc2)CC1	Ecoli rRNA inh -28.0
O=C(Cc1cccnc1)N1CCCCN2[C@H](C1)[C@@H](c1ccc(/C=C/c3ccccc3)cc1)[C@@H]2CO	none (no result: ADAM17 inh, ADAM10 inh, proKLK7 act)
O=C(c1ccc(Cl)cc1)C1CCCN(Cc2ccc3nonc3c2)C1 (stereo not given)	Ecoli rRNA inh -27.8
CCCC(=O)NC(Oc1ccccc1Cl)C(Cl)(Cl)Cl (stereo not given)	Ecoli rRNA inh -20
CCN(CC)c1ccc(/C=C2\C(=O)NC(=O)N(CC3CCCO3)C2=O)cc1 (stereo not given)	FGF22 binding 43.2
Cn1cccc1/C=C1\C(=O)NC(=O)N(CCC2=CCCCC2)C1=O	none
Cc1nn(Cc2ccccc2)c(C)c1C(=O)OCC(=O)Nc1cccc(S(N)(=O)=O)c1	Ecoli rRNA inh -22.1
COc1ccc(C(=O)C2CCCN(Cc3ccccn3)C2)c(OC)c1 (stereo not given)	FGF22 binding 43.0
CCCN1[C@@H]2c3ccc(-c4ccc(OC)cc4)c(=O)n3C[C@H]1[C@H](CO)[C@H]2C(=O)OC	none (no result: ADAM17 inh, ADAM10 inh, proKLK7 act)
O=[N+]([O-])c1ccccc1CCl	none
CN(Cc1cccc(-c2cccnc2)c1)C(=O)Oc1ccc([N+](=O)[O-])cc1	none
FC(F)(F)CN1C[C@@H]2N[C@H](C1)C2c1ccc(Br)cc1 (stereo not given in full)	none (no result: FGF22 binding, ADAM17 inh, ADAM10 inh, proKLK7 act)
OC1/C(=C/c2ccc(F)cc2)N2CCC1CC2 (stereo not given)	FGF22 binding 43.4 (no result: Ecoli rRNA inh)
CSc1ccc(C(=O)C2CCCN(Cc3cnc(SC)nc3)C2)cc1 (stereo not given)	FGF22 binding 43.9
CCOc1ccc2nc(N=Nc3c(O)[nH]c(=O)[nH]c3=O)sc2c1	Ecoli rRNA inh -19.8
C#CC1(O)C=CC2C3CCC4=CC(=O)CCC4C3CCC21CC (stereo not given)	Ecoli rRNA inh -20.2
Cc1nn(Cc2ccccc2)c(C)c1C(=O)NCc1ccccc1	none
FC(F)(F)CN1C[C@@H]2C(c3ccccc3)[C@H](C1)N2CC1CC1 (stereo not given in full)	none (no result: FGF22 binding, ADAM17 inh, ADAM10 inh, proKLK7 act)
COc1cccc(OC)c1C1=NCC(=O)Nc2c1oc1ccc(Br)cc21	Ecoli rRNA inh -28.1
COC(=O)[C@H]1[C@H](CO)[C@H]2Cn3c(ccc(-c4ccccc4F)c3=O)[C@@H]1N2C(C)=O	none (no result: ADAM17 inh, ADAM10 inh, proKLK7 act)
Oc1ccc(/C=N/NP(=S)(c2ccccc2)c2ccccc2)cc1O	Ecoli rRNA inh -20.8
OC[C@@H]1Nc2ccc(C#Cc3cccnc3)cc2[C@H]2NCC[C@@H]12	none (no result: FGF22 binding, ADAM17 inh, ADAM10 inh, proKLK7 act)
Cn1cccc1/C=C1\C(=O)NC(=O)N(Cc2ccccc2Cl)C1=O	FGF22 binding 44.3
Cc1ccccc1-c1ccc([C@@H]2[C@H](CO)N3CCCCN(C(=O)Cc4ccccn4)C[C@@H]23)cc1	none (no result: ADAM17 inh, ADAM10 inh, proKLK7 act)
CCCCCCC(=O)N/N=C/c1c(O)n(C2CC2)c(=S)[nH]c1=O	none
O=P(O)(O)CN1CCNCCN(CP(=O)(O)O)CCNCC1	FGF22 binding 43
Cn1cc(C(=O)N2CCOCC2)c2ccccc21	none (no result: FGF22 binding)
FC(F)(F)CN1C[C@@H]2C(c3ccc(Br)cc3)[C@H](C1)N2CC1CC1 (stereo not given in full)	none (no result: FGF22 binding, ADAM17 inh, ADAM10 inh, proKLK7 act)
C[C@]12CCC3C(CC[C@H]4[C@@H](O)[C@H](O)CC[C@]34C)C1CCC2=O (stereo not given in full)	FGF22 binding 46.1, Ecoli rRNA inh -22.4
Cc1c(NC(NC(=O)CF)C(Cl)(Cl)Cl)c(=O)n(-c2ccccc2)n1C (stereo not given)	FGF22 binding 43
CCC(CC)NCc1c[nH]c2ccccc12	FGF22 binding 43.1 (no result: Ecoli rRNA inh)
NS(=O)(=O)c1ccc(N=Cc2c(O)n(-c3ccccc3)c(=O)[nH]c2=O)cc1	none
CC=Cc1ccc2n(c1=O)C[C@H]1[C@H](CO)[C@@H](C(=O)OC)[C@@H]2N1CC1CC1 (mixture of isomers)	none (no result: ADAM17 inh, ADAM10 inh, proKLK7 act)
CCc1ccc(N2C(=O)NC(=O)/C(=C/c3cccn3CCOc3ccc(C(C)CC)cc3)C2=O)cc1 (stereo not given)	FGF22 binding 43.4
COc1c(C)cc(C(=O)C2CCCN(Cc3cccc(C)n3)C2)cc1C (stereo not given)	FGF22 binding 43.5
Cc1cc(OC(=O)N(C)C)nc(SCc2c(Cl)cccc2Cl)n1	Ecoli rRNA inh -18
COc1ccc(-c2cc(=O)c3c(OC)c(OC)c(OC)cc3o2)cc1	Ecoli rRNA inh -30
Fc1ccc(CN2CC3NC(C2)C3c2ccc(Br)cc2)cc1 (stereo not given)	none (no result: FGF22 binding, ADAM17 inh, ADAM10 inh, proKLK7 act)
COC(=O)C[C@H]1CC[C@@H]2NC[C@@H](O)COC[C@H]2O1	none (no result: ADAM17 inh, ADAM10 inh, proKLK7 act)
CCc1ccc(N2C(=O)NC(=O)/C(=C/c3cccn3CCOc3ccc(C)cc3)C2=O)cc1	none
CCOc1ccc2nc(N=Nc3c(O)[nH]c(=S)[nH]c3=O)sc2c1	Ecoli rRNA inh -33.5
COc1c(C)cc(C(=O)C2CCCN(C3CCOCC3)C2)cc1C (stereo not given)	FGF22 binding 43.1 (no result: Ecoli rRNA inh)
CC(C)NC(=O)N1CC2C(c3ccccc3)C(C1)N2C (stereo not given)	none (no result: FGF22 binding, ADAM17 inh, ADAM10 inh, proKLK7 act)
COC(=O)[C@H]1[C@H](CO)[C@H]2Cn3c(ccc(/C=C/c4ccccc4)c3=O)[C@@H]1N2Cc1ccccc1F	none (no result: ADAM17 inh, ADAM10 inh, proKLK7 act)
C[C@]12CC[C@@H](O)C[C@H]1CC[C@@H]1[C@@H]2CC[C@]2(C)C(=O)CC[C@@H]12	none (no result: Ecoli rRNA inh)
CSc1ncc(CN2CCCC(C(=O)c3ccccc3SC)C2)cn1 (stereo not given)	none
Cn1cc(C(=O)NP(=O)(N2CCOCC2)N2CCOCC2)c2ccccc21	FGF22 binding 44
Fc1ccc(CCNCc2ccc(Br)cc2)cc1	FGF22 binding 43.6
NC(Cc1nc2ccccc2[nH]1)c1ccc(Cl)cc1 (stereo not given)	Ecoli rRNA inh -45.4
CCN1[C@@H]2Cn3c(ccc(-c4ccc(OC)cc4)c3=O)[C@H]1[C@@H](C(=O)OC)[C@@H]2CO	none (no result: ADAM17 inh, ADAM10 inh, proKLK7 act)
C[C@]12CCC3[C@@H](CC[C@H]4C[C@@H](O)CC[C@]34C)C1CCC2=O (stereo not given in full)	none
O=C(Nc1ccc2ccccc2c1)c1nn(C23CC4CC(CC(C4)C2)C3)cc1Br	none (no result: FGF22 binding, Ecoli rRNA inh)
O=C1CCN(C(=O)Cc2ccccc2[N+](=O)[O-])CC1	FGF22 binding 44
